# Giardia killer: kills Giardia lamblia. Giardia lamblia trophozoite viability. AID 540267. activity change, % at 7.66 µM, hits read low. hit rate 0.15% among 340,000; in the data active = activity change below about -80%; inconclusive = between about -30% and that limit;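 also: parasites exposed to compound for two days anaerobically before the ATP read; % is scaled to controls: 0 for no effect and ±100 for the full control effect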
#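 Killing of trophozoites was scored by loss of ATP luminescence after a 48 hrs anaerobic exposure to compounds at 37 deg C, using 100 cells per well.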
# Mm-Cpn inhibitor: M. maripaludis TRiC chaperonin inhibition; purified Mm-Cpn ATPase, ADP Transcreener TR-FRET; AID 504842; hit rate 0.031% among 330,000; Potency, µM (top dose mostly 76.9 µM), inactives show at the highest dose activity, negative = inhibition, actives largely listed as inhibitors; active = well fitted inhibition curve with a large enough effect; inconclusive = small, poorly fitted or top-dose-only effect; also: potency is read from the fitted curve at half-maximal effect; % is scaled to controls: 0 for no effect and ±100 for the full control effect; nearly all actives have a fitted effect of over 80% in size
#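 Eu-cryptate anti-ADP/ADP-d2 competition gives a ratio inversely related to ADP. Enzyme at 25 nM was pre-exposed to compound for 10 min, then given 10 uM ATP for 30 min, 37°C throughout.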
# Rango-impB inh: inhibitors of Rango-importin beta complex formation; hit rate 0.031% among 340,000; Rango CFP/YFP FRET sensor + importin beta, 45 min; Potency, µM (top dose mostly 92.2 µM), for inactives: top-dose inhibition of complex formation; Q14974;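 also: potency is read from the fitted curve at half-maximal effect; 0% = DMSO wells and 100% = buffer wells lacking importin beta; nearly all actives have a fitted effect of over 15% in size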
# Target sequence (Q14974 whole entry, looked up): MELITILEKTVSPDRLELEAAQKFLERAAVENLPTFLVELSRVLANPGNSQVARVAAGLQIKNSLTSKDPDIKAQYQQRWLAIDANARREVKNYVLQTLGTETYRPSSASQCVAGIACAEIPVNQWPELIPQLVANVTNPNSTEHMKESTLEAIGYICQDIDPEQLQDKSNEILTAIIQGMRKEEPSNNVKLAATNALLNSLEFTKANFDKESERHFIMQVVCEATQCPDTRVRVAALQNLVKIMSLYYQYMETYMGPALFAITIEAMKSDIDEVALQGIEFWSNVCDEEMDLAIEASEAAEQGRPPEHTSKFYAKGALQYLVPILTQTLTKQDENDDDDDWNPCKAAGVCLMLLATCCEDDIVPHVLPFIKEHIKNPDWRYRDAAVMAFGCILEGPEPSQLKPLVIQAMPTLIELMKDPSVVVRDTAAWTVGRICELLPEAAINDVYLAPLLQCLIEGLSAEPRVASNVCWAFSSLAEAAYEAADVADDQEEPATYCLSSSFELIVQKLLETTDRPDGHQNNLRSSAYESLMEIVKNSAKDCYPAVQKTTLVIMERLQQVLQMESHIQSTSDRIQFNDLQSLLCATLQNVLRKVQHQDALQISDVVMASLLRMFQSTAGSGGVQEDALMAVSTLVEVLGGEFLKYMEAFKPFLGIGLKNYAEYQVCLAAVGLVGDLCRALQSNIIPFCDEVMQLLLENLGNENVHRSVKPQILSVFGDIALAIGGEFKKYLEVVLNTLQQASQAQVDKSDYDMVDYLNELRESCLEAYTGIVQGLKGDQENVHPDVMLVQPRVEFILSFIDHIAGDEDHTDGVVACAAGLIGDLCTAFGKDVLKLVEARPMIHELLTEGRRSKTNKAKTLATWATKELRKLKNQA
#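 Inhibition scored from the CFP 486 nm/YFP 530 nm FRET ratio 45 min after adding 0.125 microM importin beta to 50 nM Rango biosensor preincubated 5 min with compound (room temperature, PBS with DTT, Tween-20, BSA). No-importin wells as positive control.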
# Rango release inh: inhibition of RanGTP-driven Rango-importin beta dissociation | O95149+P62826 | Biochemical FRET Rango-importin beta, RanGTP-induced dissociation | Potency, µM (top dose mostly 46.1 µM), without a hit: at the top dose activity change, negative = inhibition | hit rate 0.071% among 340,000 | AID 540253; also: potency is read from the fitted curve at half-maximal effect; % of control where 0% means no effect; nearly all actives have a fitted effect of over 45% in size
#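 Compounds sat 5 min at room temperature with 0.1 uM Rango biosensor plus 0.25 uM importin beta, then FRET pre-read. RanGTP-RCC1 (0.6 uM Ran, 2mM GTP, 0.2 uM RCC1) added for 45 min, and the CFP/YFP post-read measured blocked complex dissociation.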
# CCT chaperon mod: modulators of cytosolic chaperonin (CCT/TRiC) activity; AID 651819; purified chaperonin ATPase assay, HTRF ADP detection, 30 min; hit rate 0.3% among 360,000; activity change, % (no concentration beside the values), hits read low; in the data active = activity change below about -30%; also: % is scaled to controls: 0 for no effect and ±100 for the full control effect
#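 We incubate TRiC, 40 or 20 nM final, with library compounds at 76 uM and 10 uM ATP for 30 min at 37 °C. ADP formed is detected with Transcreener HTRF reagents after 30 min at room temperature.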
# * = called active by the depositor; u = inconclusive; x = no result shown; [ ] = another dose, or the depositor's remark. Hits are enriched below; roughly 0.53% of the tested compounds scored in any of these assays. Unless noted, calls follow the shape of the full dose curve.
SMILES,Giardia killer,Mm-Cpn inhibitor,Rango-impB inh,Rango release inh,CCT chaperon mod
O=C(Nc1ccc2[nH]c(=O)[nH]c2c1)c1ccc([N+](=O)[O-])o1,11,-3%,-3%,-12%,-1
CC1(C)CC(=O)C2=C(C1)O[C@@]1(CCCCN3C(=O)c4ccccc4C3=O)Cc3ccccc3C2O1,x,0%[15.4 µM],x,x,x
Cc1ccc(-c2ccc(C3C4C=CCC(C)C4C(=O)N3Cc3ccccc3)c(F)c2)cc1 (configuration not stated),-20,x,x,x,x
CCCCCCCC(=O)N/N=C/c1ccc([N+](=O)[O-])o1,-88*,1%,u,10%,1
CNc1oc(-c2cccs2)nc1C#N,-22,-9%,1%,0%,0
O=C(O)c1ccc2c(ccc3nn(-c4ccc(/C=C/c5ccc(-n6nc7ccc8cc(C(=O)O)ccc8c7n6)cc5[S+](=O)([O-])[O-])c([S+](=O)([O-])[O-])c4)nc32)c1,3,x,x,x,x
COc1ccc(C(=O)NCC(=O)OCC(=O)c2ccc3ccccc3c2)cc1,-21,x,x,x,x
CCC/C=C1/CCCOC(C(=O)NCCOC)(C(F)(F)F)C1 (configuration not stated),-9,x,x,x,x
O=C(Nc1cccnc1)c1ccc([N+](=O)[O-])s1,-87*,-12%,0%,10%,0
C#CCn1c(=NC(=O)CN2C(=O)CCC2=O)sc2cc(S(N)(=O)=O)ccc21,-1,-1%,6%,3%,-1
CCOC(=O)C1CCCN(c2c(C(=O)c3ccc(C)cc3)cnc3ccc(OCC)cc23)C1 (configuration not stated),-12,x,x,x,x
CC1(C)c2[nH]c3ccccc3c2C[C@@H]2C(=O)N(Cc3ccccc3)C(=O)N21,1,x,u,21µM*,x
CCOC(=O)N/N=C\c1ccc([N+](=O)[O-])o1,-95*,2%,3%,14%,4
NC12CCc3c(no[n+]3[O-])C1(O)CC(c1ccccc1)=[N+]2[O-] (configuration not stated),-7,0%,1%,8%,3
COc1ccc2nc(N=Nc3ccc(N(C)C)cc3)sc2c1,-82*,2%,5%,10%,0
COc1ccc(CNCc2ccc(C(F)(F)F)cc2)cc1OC,8,-1%,-2%,-3%,0
OC(CN1CCN(c2cccc(Cl)c2)CC1)C(c1ccccc1)c1ccccc1 (configuration not stated),14,2%,-1%,1%,-44*
CC(SC1=NS(=O)(=O)c2ccccc21)C(=O)O (configuration not stated),-7,x,x,x,x
CN=C1N[C@H](c2ccccc2)N(c2ccccc2)S1,11,x,x,x,x
COc1cc(CCC(=O)NCc2ccc(S(N)(=O)=O)cc2)cc(OC)c1OC,0,-1%,-1%,5%,-94*
Cc1ncc([N+](=O)[O-])n1CCO,u,-2%[15.4 µM],-1%,-11%,-3
CCN1/C(=C/C=C/C=C/c2sc3ccccc3[n+]2CC)Sc2ccccc21,x,32µM*,x,x,x
COc1ccc(NC(=O)c2cc3c(=O)n(C)c4ccccc4c3n2C)cc1Cl,17,u,3%,-4%,-4
CCCN1CNc2c(c(=O)[nH]c(=S)n2CCc2cccc(Cl)c2)C1,26,x,x,x,x
O=C(Nc1ccc2oc(-c3ccccc3F)nc2c1)c1ccc([N+](=O)[O-])o1,-96*,2%,1%,-2%,-3
SMILES,Giardia killer,Mm-Cpn inhibitor,Rango-impB inh,Rango release inh,CCT chaperon mod
O=S(=O)(c1ccc2ncsc2c1)N1CCN(c2nc(-c3cccs3)nc3ccccc23)CC1,-22,x,x,x,x
CC1CC=CC2C1C(=O)N(Cc1ccccc1)C2c1ccc(-c2cc3ccccc3s2)cc1F (configuration not stated),25,x,x,x,x
CCN(C(=O)COc1cc(=O)n(C)c2ccccc12)c1cccc(Cl)c1,24,0%,6%,8%,-55*
c1ccc(-c2nc(NCc3cccs3)c3ccccc3n2)cc1,15,0%,1%,u,-48*
CCOc1cc(/C=C2\C(=N)N3N=C(S(=O)(=O)CC)SC3=NC2=O)ccc1OC(=O)c1ccco1,8,2%,5%,u,0
CCCC[C@]12Cc3cc(OC)c(OC)cc3C(O1)C1=C(O2)C(=O)c2ccccc2C1=O,x,-1%[15.4 µM],x,x,x
CC1=C(C(=O)Nc2ccccc2C)C(c2ccc[nH]2)n2ncnc2N1 (configuration not stated),2,x,x,x,x
O=C(O)C(Cc1cn[nH]n1)=NO,u,-3%,-1%,2%,-51*
C#CCn1c(=NC(=O)c2cc(Cl)sc2Cl)sc2cc(S(N)(=O)=O)ccc21,8,50µM*,6%,14%,-2
Cc1ccc(OCCCC(=O)N2CCN(S(=O)(=O)c3cccc(F)c3)CC2)cc1,-7,1%,0%,7%,-3
CC(C)CNC(=S)NC(=O)c1csc([N+](=O)[O-])c1,-87*,0%,3%,-5%,0
CC1(C)CC(=O)C2=C(C1)NC(Nc1nc3ccccc3o1)=NC2c1cccc(O)c1 (configuration not stated),13,x,x,x,x
CC(=O)NC1C(=O)N=C(SCC(=O)Nc2ccc(C(F)(F)F)cc2Cl)NC1=O (configuration not stated),11,1%,-2%,-26%,-53*
C[C@@H](Nc1nc(Cl)nc2nc[nH]c12)c1ccccc1,-21,x,x,x,x
C[C@@]12C(=O)OC(=O)[C@]1(C)C1CCC2O1,-94*,0%,2%,u,1
CCCN1CNc2c(c(=O)[nH]c(=S)n2CCc2ccc(C)c(C)c2)C1,-8,x,x,x,x
O=C(Nc1cccc2ccccc12)c1ccc([N+](=O)[O-])o1,-98*,1%,-1%,2%,-1
O=C(Nc1cccc2ccccc12)c1ccc([N+](=O)[O-])s1,-89*,-1%,0%,0%,1
CCCOc1ccc(CCC(=O)N/N=C/c2ccc([N+](=O)[O-])o2)cc1,-88*,0%,-2%,-8%,1
O=C(Nc1cc(S(=O)(=O)N2CCOCC2)ccc1N1CCOCC1)c1ccc([N+](=O)[O-])s1,-89*,0%,6%,0%,-1
COc1cc(/C=C2\C(=N)N3N=C(S(C)(=O)=O)SC3=NC2=O)ccc1OC(=O)c1ccco1,-8,-1%,u,5.8µM*,-1
Nc1ccc2c(c1Br)Cc1ccccc1-2,-3,x,2%,0%,-41*
COc1ccc(CNc2nc3ccccc3n2CCN2CCOCC2)cc1,6,0%,1%,-10%,-45*
Cc1cc(C(=O)NCc2cccnc2)no1,-12,0%,2%,0%,-31*
O=C(Nc1ccccc1N1CCN(C(=O)c2ccccc2)CC1)c1ccc([N+](=O)[O-])o1,-86*,0%,-2%,-1%,1
Cc1csc(CNc2ncnc3ccc(-c4ccco4)cc23)c1,x,-2%,x,x,x

# Screening results deposited in PubChem BioAssay by National Center for Advancing Translational Sciences (NCATS).
